PubChem BioAssay AID504832 (National Center for Advancing Translational Sciences (NCATS), 2011)
Hit rate of the full screen: of about 310,000 compounds, about 18,000 (5.8%) were called active. Entries that show only a call come without a potency. Roughly 22% stayed inconclusive and do not appear here. The sample holds actives, similar compounds and a random draw of the others, so the mix is not that of the screen. Calls follow the shape of the dose curve; as a rule, active = well fitted inhibition curve with a large enough effect; inconclusive = small, poorly fitted or top-dose-only effect, or another doubt; inactive = no such curve, though single readings can be large or run the other way.

test: Primary qHTS for delayed death inhibitors of the malarial parasite plastid, 48 hour incubation; details: P. falciparum luciferase growth in erythrocytes; series mostly up to 28.7 µM
How it was run: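 Growth was read as firefly luciferase luminescence after a 48 h, 37 C, 5% CO2 exposure of compounds to reporter-bearing P. falciparum cultures (0.1% parasitemia, 2% hematocrit final) in Albumax-supplemented RPMI 1640.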
Potency is read from the fitted curve at half-maximal effect.

Row | SMILES | Potency
1 | COCCCn1c(Cc2csc(Nc3cccc(Cl)c3)n2)nnc1SCC(=O)OC1CCCCC1 | 8.28 µM (active)
2 | O=C(Cn1c(-c2ccccn2)nc2ccccc21)NCCN1CCOCC1 | inactive
3 | Cc1cc(NC(=O)CCC(=O)N(CC(=O)NCC2CCCO2)c2ccccc2)no1 (centres undefined) | inactive
4 | Cc1n[nH]c(=O)c2c(NC(=O)CSc3ccccc3F)oc(C)c12 | inactive
5 | C/C(=N\NC(=O)Cc1ccc(F)cc1)c1ccc(F)cc1 | inactive
6 | COc1ccc(O)c(C(=O)c2cnc3onc(C(C)C)c3c2)c1 | 2.62 µM (active)
7 | COc1ccc(CN2CCC(n3nccc3NC(=O)CCCc3ccccc3)CC2)cc1C | inactive
8 | Cn1c(=O)c2[nH]c(NCC3CCCO3)nc2n(-c2ccccc2)c1=O (centres undefined) | inactive
9 | CCn1c(SCc2ccccc2)nc2c(c1=O)SCC2 | inactive
10 | C[C@H](NC(=O)C1CC(=O)N(c2ccc3c(c2)OCO3)C1)C(=O)NCc1ccco1 (some centres undefined) | inactive
11 | CC1(C)CC(=O)C=C(N2CCCC2)C1 | inactive
12 | Cc1ccccc1NC(=O)c1ccccc1NS(=O)(=O)c1cccc2cccnc12 | inactive
13 | O=C(CNC(=O)c1ccccc1)Oc1ccc([N+](=O)[O-])cc1 | inactive
14 | COc1cccc(N2C(=O)CC(N3CCc4ccccc4C3)C2=O)c1 (centres undefined) | inactive
15 | CCCc1cc(C(=O)Nc2ccc(Cl)cn2)cs1 | inactive
16 | Cc1cc(-c2nnc(SCC(=O)Nc3ccc(F)cc3)n2N)n[nH]1 | inactive
17 | C=CCn1c(CCc2ccc(OC(C)C)cc2)n[nH]c1=S | inactive
18 | Cc1ccc2nc(N3CCN(C(=O)c4ccco4)CC3)sc2c1 | inactive
19 | CC(=O)c1c(C)n(-c2ccc(C)cc2)c2ccc(O)cc12 | inactive
20 | CC(=O)Nc1cccc(NC(=O)c2ccc3c(c2)CCN3S(C)(=O)=O)c1 | inactive
21 | Cc1ccc(-c2noc(-c3ccccc3C(=O)NCC3CCCO3)n2)cc1 (centres undefined) | inactive
22 | COc1cc(NC(=O)c2ccc(-c3csc(C)n3)cc2)c(OC)cc1Cl | inactive
23 | CCN(CC)S(=O)(=O)c1cc(C(=O)Nc2cc(S(=O)(=O)N3CCOCC3)ccc2N2CCCC2)ccc1F | 7.38 µM (active)
24 | Cc1cc(C(=O)NC2CC(C)(C)Cc3c2cnn3-c2ccccc2)n[nH]1 (centres undefined) | inactive
25 | CCOC(=O)c1c(C)[nH]c(C)c1S(=O)(=O)N(C)CC(=O)Nc1ccccc1C | inactive
26 | c1ccc2cc3c(NCCN4CCOCC4)ccnc3cc2c1 | 0.147 µM (active)
27 | COc1ccc(CN(C)C(=O)c2cc(-c3ccc(C)cc3C)nc3ccccc23)c(OC)c1OC | 9.28 µM (active)
28 | COc1ccc(Cl)cc1-n1c(C)cc(C(=O)OCC(=O)N2CC(=O)Nc3ccccc32)c1C | 5.22 µM (active)
29 | Cc1cc(Cl)nc(NC(=O)Nc2cccc(Cl)c2)n1 | inactive
